This is one part of a sample in which hits are shown more often than they occur.
TDP1 block: qHTS Assay for Inhibitors of Tyrosyl-DNA Phosphodiesterase (TDP1); Tyrosyl-DNA phosphodiesterase 1 (Homo sapiens), Q9NUW8; recombinant TDP1, AlphaScreen DNA substrate cleavage; Potency, µM (top dose mostly 130 µM), without a hit: at the highest dose activity change, negative = inhibition, usual class: inhibitors; 350,000 compounds, 0.28% hits; AID 485290, 2010; note: % is set by controls: 0 for no effect and ±100 for the full control effect; nearly all actives have a fitted effect of over 40% in size
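AlphaScreen read-out: signal falls as enzyme removes the 3' tyrosine-FITC from a 5'-biotinylated DNA oligo (15 nM, 5 min, RT). Enzyme was E. coli-made recombinant Tdp1 at 1 nM, exposed to compound for 15 min beforehand; beads 10 ug/ml, 10 min.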
RECQ1 inh-1: qHTS Assay for Inhibitors of RecQ-Like Dna Helicase 1 (RECQ1) | ATP-dependent DNA helicase Q1 (Homo sapiens), P46063 | RECQ1 DNA unwinding, red fluorescence kinetic read | Potency, µM (highest dose often 57.3 µM), for the others: at the top dose activity, negative = inhibition, most hits filed as inhibitors | 240,000 compounds, 0.54% hits | AID 2549, 2010;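 note: plate controls were vehicle for no effect and no enzyme for full effect; nearly all actives have a fitted effect of over 30% in size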
Target sequence (P46063 whole entry, looked up): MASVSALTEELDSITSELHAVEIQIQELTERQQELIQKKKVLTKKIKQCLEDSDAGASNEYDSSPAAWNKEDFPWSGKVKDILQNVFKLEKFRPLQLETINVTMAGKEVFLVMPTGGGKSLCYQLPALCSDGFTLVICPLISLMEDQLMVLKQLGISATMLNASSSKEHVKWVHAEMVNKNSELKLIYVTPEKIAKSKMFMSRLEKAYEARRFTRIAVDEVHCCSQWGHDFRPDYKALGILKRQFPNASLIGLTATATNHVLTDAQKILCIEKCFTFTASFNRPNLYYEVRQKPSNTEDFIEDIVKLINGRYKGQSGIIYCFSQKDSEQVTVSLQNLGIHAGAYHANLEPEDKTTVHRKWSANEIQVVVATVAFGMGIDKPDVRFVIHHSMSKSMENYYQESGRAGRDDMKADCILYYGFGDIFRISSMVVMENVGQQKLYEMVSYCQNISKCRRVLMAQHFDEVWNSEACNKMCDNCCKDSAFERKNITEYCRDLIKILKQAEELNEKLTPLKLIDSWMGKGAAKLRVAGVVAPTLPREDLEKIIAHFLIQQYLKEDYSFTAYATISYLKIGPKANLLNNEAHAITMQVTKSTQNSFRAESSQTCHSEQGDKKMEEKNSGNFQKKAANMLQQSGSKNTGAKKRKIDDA
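RECQ1T1 50 nM; forked duplex (20 bp + 30-nt ss tails) 200 nM, ATP 2 mM final; pH 8.0, 2 mM MgCl2, 2.5 ug/ml poly(dI-dC); 15 min compound preincubation; discontinuous kinetic read over 2 h at RT.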
JMJD2E inh: qHTS Assay for Inhibitors of Human Jumonji Domain Containing 2E (JMJD2E); AID 2147, 2009; Potency, µM (top dose mostly 57.1 µM), for the others: at the top dose activity change, negative = inhibition, actives largely listed as inhibitors; Lysine-specific demethylase 4E (Homo sapiens), B2RXH2; JMJD2E catalytic domain, FDH-coupled NADH fluorescence (FDH is formaldehyde dehydrogenase); 230,000 compounds, 1.6% hits; active = well fitted inhibition curve with a large enough effect, not every such curve was filed as active; inconclusive = small, poorly fitted or top-dose-only effect, or another doubt; inactive = no such curve, though single readings can be large or run the other way;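 note: 0% = wells with enzyme and -100% = buffer wells without enzyme; nearly all actives have a fitted effect of over 50% in size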
BLM helicase inh: qHTS Assay for Inhibitors of Bloom's syndrome helicase (BLM); RecQ-like DNA helicase BLM (Homo sapiens), P54132; recombinant BLM DNA unwinding, fluorescence dequenching; Potency, µM (titrated, usually from 56.1 µM), for inactives: top-dose activity change, negative = inhibition, most hits filed as inhibitors; 350,000 compounds, 0.2% hits; AID 2528, 2010;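 note: plate controls were vehicle for no effect and no enzyme for full effect; nearly all actives have a fitted effect of over 35% in size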
APE1 inh-1: qHTS Assay for Inhibitors of the Human Apurinic/apyrimidinic Endonuclease 1 (APE1); 350,000 compounds, 0.35% hits; DNA repair nuclease/redox regulator APEX1 (Homo sapiens), P27695; Potency, µM (highest dose often 65.8 µM), inactives show at the top dose activity change, negative = inhibition, most hits filed as inhibitors; recombinant APE1, TAMRA/BHQ-2 abasic DNA cleavage fluorescence; AID 2517, 2012;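 note: plate controls were vehicle for no effect and reference inhibitor for full effect; nearly all actives have a fitted effect of over 55% in size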
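Quantitative HTS: incision of a TAMRA/BHQ-2 double-stranded substrate bearing a tetrahydrofuran abasic site by 0.75 nM APE1 raises fluorescence. Substrate 50 nM final, added after 15 min compound preincubation at room temperature; progress as third-minus-first kinetic read difference.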
L3MBTL1 inh-1: qHTS Assay for the Inhibitors of L3MBTL1; AID 485360, 2010; Potency, µM (top dose mostly 57.1 µM), for inactives: at the top dose activity, negative = inhibition, most hits filed as inhibitors; 230,000 compounds, 0.66% hits; AlphaScreen L3MBTL1–H3K9me1 peptide binding; Lethal(3)malignant brain tumor-like protein 1 (Homo sapiens), Q9Y468; note: % is set by controls: 0 for no effect and ±100 for the full control effect; nearly all actives have a fitted effect of over 60% in size
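AlphaScreen assay: L3MBTL1 (50 nM final) was preincubated 30 min at room temperature with biotinylated H3(1-15)K9me1 peptide (75 nM final), then 30 min with library compounds; streptavidin donor and nickel chelate acceptor beads (10 ug/mL final) added, 30 min dark.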
DNA dye displace: Counterscreen for APE1 Inhibitors: Fluorescent Dye Displacement Assay | shares compounds with APE1 inh-1 | DNA fluorescent dye displacement counterscreen, fluorescence | Potency, µM (highest dose often 28.5 µM), for inactives: at the highest dose activity change, negative = inhibition, usual class: inhibitors | 480 compounds, 7% hits | AID 2564, 2010;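 note: loss of thiazole orange fluorescence as the dye is displaced from duplex DNA; 0% = ThO with dsDNA and no compound and -100% = ThO without dsDNA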
Endo IV inh: Counterscreen for APE1 Inhibitors: qHTS Assay for Inhibitors of Endonuclease IV | AID 2565, 2010 | E. coli Endo IV, fluorogenic AP-site DNA cleavage | shares compounds with APE1 inh-1 | 560 compounds, 4% hits | Potency, µM (highest dose often 27.1 µM), without a hit: at the highest dose activity change, negative = inhibition, hits mostly inhibitors;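 note: plate controls were uninhibited enzyme wells for no effect and no enzyme buffer wells for full effect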
APE1 inh-2: Confirmation qHTS Assay for Inhibitors of the Human Apurinic/apyrimidinic Endonuclease 1 (APE1); purified APE1, fluorogenic abasic-site DNA cleavage; Potency, µM (series often up to 57.1 µM), without a hit: at the top dose activity change, negative = inhibition, usual class: inhibitors; shares compounds with APE1 inh-1; AID 2572, 2010; 750 compounds, 44% hits; note: % is set by controls: 0 for no effect and ±100 for the full control effect; nearly all actives have a fitted effect of over 30% in size
APE1 FP inh: qHTS FP-Based Assay for Inhibitors of the Human Apurinic/apyrimidinic Endonuclease 1 (APE1); Potency, µM (titrated, usually from 28.5 µM), without a hit: at the top dose activity, negative = inhibition, actives largely listed as inhibitors; shares compounds with APE1 inh-1; 480 compounds, 7% hits; APE1 binding to TAMRA-labelled double-stranded DNA, fluorescence polarization displacement; note: % is set by controls: 0 for no effect and ±100 for the full control effect
RECQ1 inh-2: Confirmation qHTS Assay for Inhibitors of RecQ-Like Dna Helicase 1 (RECQ1) - Round 2 Cherry Picks | shares compounds with RECQ1 inh-1 | recombinant RECQ1 DNA unwinding, red fluorescence | Potency, µM (titrated, usually from 119 µM), for inactives: at the top dose activity, negative = inhibition, most hits filed as inhibitors | 1,100 compounds, 15% hits; note: % is set by controls: 0 for no effect and ±100 for the full control effect; nearly all actives have a fitted effect of over 50% in size
L3MBTL1 inh-2: qHTS Assay for the Inhibitors of L3MBTL1: Hit Validation. shares compounds with L3MBTL1 inh-1. L3MBTL1 methyl-lysine binding inhibition, biochemical qHTS. Potency, µM, usual class: inhibitors. 500 compounds, 91% hits. AID 540279, 2011; note: nearly all actives have a fitted effect of over 70% in size
L3MBTL1 ctr: qHTS Assay for the Inhibitors of L3MBTL1: Hit Validationin AlphaScreen Counterscreen | 500 tested, under 10 active | shares compounds with L3MBTL1 inh-1 | Potency, µM (series often up to 57.1 µM), without a hit: top-dose activity change, negative = inhibition, most hits filed as inhibitors | AID 602224, 2012 | AlphaScreen counterscreen, signal inhibition; note: 0% is about no effect
* marks the source's active call; other numbers are inactive results; ? = inconclusive; · = not tested or not shown; [ ] = dose if it differs, or a comment. Unless noted, calls come from the whole dose curve; as a rule, active = well fitted curve in the direction sought with a large enough effect; inconclusive = small, poorly fitted or top-dose-only effect, or another doubt; inactive = no such curve, though single readings can be large; an effect the other way counts as inactive or inconclusive. Potency is the fitted concentration of half-maximal effect.

SMILES	TDP1 block	RECQ1 inh-1	JMJD2E inh	BLM helicase inh	APE1 inh-1	L3MBTL1 inh-1	APE1 inh-2	RECQ1 inh-2	L3MBTL1 inh-2	L3MBTL1 ctr	others
Cc1ccc(-c2nc3ccc(C(=O)O)cc3nc2-c2ccc(C)cc2)cc1	3.8%	1.3%	?	-2.7%	-1.6%	1.3%	·	·	·	·
CCC(C(=O)O)C1OC(C(C)C(O)C(C)C(=O)C(CC)C2OC3(C=CC(O)C4(CCC(C)(C5CCC(O)(CC)C(C)O5)O4)O3)C(C)CC2C)C(C)CC1C (centres undefined)	·	·	·	-2.6%	·	·	·	·	·	·
Nc1ccc(Nc2ccccc2)c(S(=O)(=O)O)c1	56.2µM*	?	?	0.2%	14.1µM*	15.8µM*	?	?	2.67*	?	DNA dye displace=?;Endo IV inh=15.1%;APE1 FP inh=?
O=C(C1CC1)N1CCN=C1SCc1cccc(F)c1	5.4%	?	-3.1%	3.1%	5.5%	4.9%	·	?	·	·
CC(=O)Nc1ccc2c(COC(=O)CC3Sc4ccccc4NC3=O)cc(=O)oc2c1 (centres undefined)	20µM*	?	?	-8.5%	?	25.1µM*	35.5µM*	?	8.44*	10.9%
O=C(CSc1ccsc1[N+](=O)[O-])Nc1cccc(F)c1	·	?	-10.4%	-20.9%	?	28.2µM*	14.1µM*	·	7.52*	-4.3%	DNA dye displace=?;Endo IV inh=17.8%;APE1 FP inh=-20.3%
CCC(CC)c1nn2c(=O)cc(COc3ccc(NC(=O)c4ccccc4C)cc3)nc2s1	-1.3%	·	·	-5.3%	·	·	·	·	·	·

Compound activity deposited in PubChem by National Center for Advancing Translational Sciences (NCATS).
